From PubChem BioAssay
DYRK1A inh: Dyrk1A (rat) kinase inhibition; Q63470; ADP-Glo luminescence, NFATc1 peptide; inhibition, % at 12.5 µM; actives 0.43% (n = 310,000); AID 504441; in the data active = inhibition above about 50%
CDK5 p35 inh: CDK5/p35 (human) kinase inhibition | Q00535+Q15078 | Recombinant CDK5/p35, ADP-Glo luminescence, 60 min | actives 0.01% (n = 330,000) | inhibition, % at 10 µM;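 active = highest replicate inhibition of at least 50% and at least 75% of replicates reaching 50%; inconclusive = only one of the two criteria met; inactive = both criteria failed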
esBAF inh: blocks esBAF chromatin remodeling in mouse ES cells | Bmi1-luciferase knock-in reporter, 24 h; 100% = twice the neutral-well signal | reporter increase, % at 12.5 µM | actives 2% (n = 350,000) | AID 602393; in the data active = activation above about 40%; inconclusive = no clear call, values can overlap the other calls;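 note: a rise in the Bmi1 reporter signal indicates esBAF inhibition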
Rtt109 HAT inh: C. albicans Rtt109 histone acetyltransferase inhibition; Q5AAJ8; actives 0.16% (n = 330,000); inhibition, % at 34.9 µM; AID 540336; purified Rtt109/Vps75, ThioGlo CoA-SH fluorescence, 4 h;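 active = inhibition of at least 50% in every replicate; inconclusive = best replicate reaches 50% inhibition but some replicates fall short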
Target sequence (Q5AAJ8 whole entry, looked up): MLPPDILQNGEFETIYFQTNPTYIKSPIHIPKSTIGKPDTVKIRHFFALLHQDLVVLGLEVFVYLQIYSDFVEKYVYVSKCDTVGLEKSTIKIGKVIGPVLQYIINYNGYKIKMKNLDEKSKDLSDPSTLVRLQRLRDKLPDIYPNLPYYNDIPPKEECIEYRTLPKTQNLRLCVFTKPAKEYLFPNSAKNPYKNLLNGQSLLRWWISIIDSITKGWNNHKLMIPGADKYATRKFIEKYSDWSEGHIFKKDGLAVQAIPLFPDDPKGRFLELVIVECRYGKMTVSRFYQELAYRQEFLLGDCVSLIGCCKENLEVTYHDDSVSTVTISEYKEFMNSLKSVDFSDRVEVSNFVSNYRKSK
dFosB act: enhances mouse delta FosB homodimer DNA binding; P13346; purified delta FosB, TAMRA-CDK5 oligo fluorescence polarization; percent of positive-control signal above neutral wells; activation, % at 25 µM; actives 0.99% (n = 340,000); AID 493131;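 active = mean activation above about 17%, with every replicate also reaching it, limit read from the data, passing the limit was not always enough; inconclusive = only one of the two conditions met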
Target sequence (P13346 whole entry, looked up): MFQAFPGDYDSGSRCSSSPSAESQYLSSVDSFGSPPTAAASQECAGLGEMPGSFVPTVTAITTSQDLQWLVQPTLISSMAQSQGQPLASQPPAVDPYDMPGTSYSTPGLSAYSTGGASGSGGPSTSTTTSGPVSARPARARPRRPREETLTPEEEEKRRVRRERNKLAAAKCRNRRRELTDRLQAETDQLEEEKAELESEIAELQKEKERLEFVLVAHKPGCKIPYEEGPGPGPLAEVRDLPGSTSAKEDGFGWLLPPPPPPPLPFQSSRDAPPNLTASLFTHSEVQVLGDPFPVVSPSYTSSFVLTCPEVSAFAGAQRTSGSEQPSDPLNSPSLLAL
SMARCA2 act: activators of SMARCA2 function; MG213 cells, MMTV-luciferase reporter, dexamethasone, overnight; actives 1% (n = 370,000); activation, % at 9.1 µM; in the data active = activation above about 7.8%
Large screens that a line does not name were inactive. In the library only some 3.2% were active in any assay of this set; here they are far more common.

O=C(c1ccc2c(c1)OCO2)N1C[C@H]2[C@@H](c3ccccc31)[C@@H](CO)N2CC1CCCC1	none (no result: DYRK1A inh, CDK5 p35 inh, Rtt109 HAT inh, dFosB act, SMARCA2 act)
COc1cccc(-c2cnc3c(c2)C(=O)N([C@@H](C)CO)C[C@@H](C)[C@@H](CN(C)Cc2ccc(F)cc2)O3)c1	none (no result: DYRK1A inh, CDK5 p35 inh, Rtt109 HAT inh, dFosB act, SMARCA2 act)
O=C(Nc1ccccc1F)c1ccc2snnc2c1	none
Cc1cccc(C(=O)Oc2coc(CSc3nnc(NC(=O)C4CC4)s3)cc2=O)c1	none (no result: esBAF inh)
C[C@H](CO)N1C[C@H](C)[C@@H](CN(C)C(=O)Nc2ccc3c(c2)OCO3)Oc2c(NS(C)(=O)=O)cccc2C1=O	none (no result: DYRK1A inh, CDK5 p35 inh, Rtt109 HAT inh, dFosB act, SMARCA2 act)
C[C@H]1CN([C@@H](C)CO)C(=O)Cc2cc(NC(=O)C3CC3)ccc2O[C@H]1CN(C)C	none (no result: DYRK1A inh, CDK5 p35 inh, Rtt109 HAT inh, dFosB act, SMARCA2 act)
CCN(CC)CCn1nc(C)nc1-c1ccccc1O	none
COc1cc(N=Nc2ccc(C(=O)N(C)C)cc2)c(C)cc1N	esBAF inh 58.0 (no result: DYRK1A inh)
Cc1cccc(C(=O)Nc2ccc3c(c2)nc(C)n3C)c1	none
O=c1c(-c2cnn(-c3ccccc3)c2)coc2cc(O)ccc12	esBAF inh 105 (no result: SMARCA2 act)
O=[N+]([O-])c1cccnc1NCCNc1ncc(C(F)(F)F)cc1Cl	esBAF inh 47.8
Cc1ccc(NC(=O)c2cnn(-c3ccccc3)c2NC(=O)c2ccco2)cc1C	esBAF inh 55 (no result: SMARCA2 act)
COc1ccc(-c2nc(-c3ccccc3OC)no2)cc1OC	esBAF inh 55
Cc1nc2c(ccc3nc(NC(=O)C4CC4)sc32)s1	esBAF inh 68 (no result: DYRK1A inh)
CCCNC(=O)N[C@@H]1C=C[C@@H](CC(=O)NC2CCC2)O[C@H]1CO	none (no result: DYRK1A inh, CDK5 p35 inh, Rtt109 HAT inh, dFosB act, SMARCA2 act)
COCCNC(=O)c1ccc2c3n(nc2c1)-c1ccccc1CO3	esBAF inh 53 (no result: DYRK1A inh)
C[C@@H]1CN([C@H](C)CO)C(=O)Cc2cc(NC(=O)Cn3cnnn3)ccc2O[C@H]1CN(C)S(=O)(=O)c1ccc(F)cc1	none (no result: DYRK1A inh, CDK5 p35 inh, Rtt109 HAT inh, dFosB act, SMARCA2 act)
O=C1c2ccccc2C(=O)N1CCC1=CCCCC1	esBAF inh 54 (no result: Rtt109 HAT inh)
COC(=O)c1cc2c(ccn2-c2ccc(F)cc2)n1CC(=O)OC(C)C	none (no result: esBAF inh)
CCOc1ccc(N(CC(=O)Nc2ccc(C)cc2)S(C)(=O)=O)cc1	esBAF inh 79.7
CCCNC(=O)C[C@@H]1C[C@H]2c3cc(NC(=O)NC4CCCCC4)ccc3O[C@H]2[C@H](CO)O1	none (no result: DYRK1A inh, CDK5 p35 inh, Rtt109 HAT inh, dFosB act, SMARCA2 act)
CC(=O)c1ccc(NC(=O)CN(c2c(C)cccc2C)S(C)(=O)=O)cc1	esBAF inh 56.2
Cc1ccc(SC[C@H](CC(C)C)N2CCN(C)CCC2=O)cc1	esBAF inh 58
Cc1ccccc1S(=O)(=O)N1CC[C@@H]2[C@H]1c1cc(-c3ccc(C#N)cc3)ccc1N(C)[C@H]2CO	none (no result: DYRK1A inh, CDK5 p35 inh, Rtt109 HAT inh, dFosB act, SMARCA2 act)
Clc1ccccc1CSc1ncn(-c2ccccc2)n1	esBAF inh 66.8
CCCc1ccc2oc(C(=O)N(Cc3ccncc3)CC3CCCO3)c(C)c2c1 (stereo unspecified)	none
CO[C@@H]1CN(C)C(=O)c2ccc(NS(C)(=O)=O)cc2OC[C@@H](C)N(C(=O)C2CCOCC2)C[C@H]1C	none (no result: DYRK1A inh, CDK5 p35 inh, Rtt109 HAT inh, dFosB act, SMARCA2 act)
CC(=O)c1cccc(NC(=O)COC(=O)c2cccc(N3C(=O)c4ccccc4C3=O)c2)c1	none (no result: esBAF inh)
Cc1cccc(N/N=C2/COC(C)(C)CC2=O)c1	SMARCA2 act 7.9
COc1ccc(C(=O)Nc2cccc(-c3nnc(-c4ccco4)o3)c2)cc1	none
CC1CN(Cc2csc(-c3ccc(Cl)cc3)n2)CC(C)O1 (stereo unspecified)	esBAF inh 47
C=CCn1c(-c2ccc(OC)c(OC)c2)n[nH]c1=S	none (no result: esBAF inh)
CSCc1ccc(C(=O)N2CCCC(Nc3ccc4c(c3)OCCO4)C2)o1 (stereo unspecified)	none
COc1ccccc1CNc1nc(-c2cc(C)n(C)c2C)cs1	dFosB act 18 (no result: esBAF inh, SMARCA2 act)
CC1N(C)c2cc(NC(=O)c3ccco3)ccc2C1(C)C (stereo unspecified)	dFosB act 144.6 (no result: esBAF inh)
O=C(Nc1ccc(OC(F)(F)F)cc1)c1cnc2n(c1=O)CCS2	esBAF inh 47.8
CCN(Cc1cnn(C)c1)C(=O)c1cc(COc2ccc3c(c2)CCCC3)on1	esBAF inh 46
CC(=O)NCc1ccc(-c2csc(-c3cccs3)n2)cc1	esBAF inh 53
COc1ccc(N2CCN(C(=O)c3ccc(-c4nc5ccccc5s4)o3)CC2)cc1	esBAF inh 43 (no result: DYRK1A inh)
COCC#Cc1cnc2c(c1)C(=O)N([C@@H](C)CO)C[C@@H](C)[C@H](CN(C)C(=O)C1CCC1)O2	none (no result: DYRK1A inh, CDK5 p35 inh, Rtt109 HAT inh, dFosB act, SMARCA2 act)
Cc1ccc2c(c1)COc1c3ccc(C(=O)NCCO)cc3nn1-2	esBAF inh 62
CC(=O)c1ccc(NC(=O)c2ccc3snnc3c2)cc1	esBAF inh 63
CN(C)c1nc(-c2ccc([N+](=O)[O-])cc2)cs1	esBAF inh 67
Nc1ncn([C@@H]2O[C@H](CO)[C@@H](O)[C@H]2O)c(=O)n1	esBAF inh 67.3
C[C@H]1CN([C@@H](C)CO)C(=O)c2cc(NC(=O)C3CCCCC3)ccc2O[C@@H]1CN(C)Cc1ccc(C(=O)O)cc1	none (no result: DYRK1A inh, CDK5 p35 inh, Rtt109 HAT inh, dFosB act, SMARCA2 act)
Cc1ccccc1CSCC(=O)Nc1ccccc1F	esBAF inh 48.1 (no result: DYRK1A inh)
Cc1[nH]n(-c2ccccc2)c(=O)c1/C=N/N(c1ccccc1)c1ccccc1	none (no result: esBAF inh)
Cc1cccc(C(=O)Nc2ccc3ccccc3c2)c1	esBAF inh 47
COCC#Cc1cnc2c(c1)C(=O)N([C@H](C)CO)C[C@@H](C)[C@H](CN(C)C(=O)Nc1cccc(F)c1)O2	none (no result: DYRK1A inh, CDK5 p35 inh, Rtt109 HAT inh, dFosB act, SMARCA2 act)
COCCNC(=O)c1ccc2c3n(nc2c1)-c1ccc(Cl)cc1CO3	esBAF inh 63
Cc1ccc2oc(C(=O)N(Cc3ccncc3)CC3CCCO3)c(C)c2c1 (stereo unspecified)	esBAF inh 57.9
Oc1ccccc1/C=N/n1c(COc2ccccc2)n[nH]c1=S	none
COc1ccc(CN(C)C[C@@H]2OCCCC[C@@H](C)Oc3ccc(NC(=O)CCC(F)(F)F)cc3C(=O)N([C@H](C)CO)C[C@@H]2C)cc1	none (no result: DYRK1A inh, CDK5 p35 inh, Rtt109 HAT inh, dFosB act, SMARCA2 act)
CCOC(=O)c1cc2c(s1)-c1ccccc1CC2	esBAF inh 57
CCCN1C[C@H](C)[C@H](OC)CN(C)C(=O)c2cc(NC(=O)COC)ccc2OC[C@H]1C	none (no result: DYRK1A inh, CDK5 p35 inh, Rtt109 HAT inh, dFosB act, SMARCA2 act)
CC1(C)Cc2c(sc(NC(=O)c3ccc(C(=O)c4ccccc4)cc3)c2C(N)=O)C(C)(C)N1	dFosB act 43.9 (no result: esBAF inh)
C[C@@H]1CN([C@H](C)CO)C(=O)Cc2cc(NC(=O)Nc3ccc4c(c3)OCO4)ccc2O[C@H]1CN(C)CC1CC1	none (no result: DYRK1A inh, CDK5 p35 inh, Rtt109 HAT inh, dFosB act, SMARCA2 act)
O=C(C[C@H]1CC[C@H]2[C@@H](COC[C@H](O)CN2C(=O)c2ccncc2)O1)NC1CCC1	none (no result: DYRK1A inh, CDK5 p35 inh, Rtt109 HAT inh, dFosB act, SMARCA2 act)
CC(=O)Nc1cc2c(cc1[N+](=O)[O-])-c1ccccc1C2=NO	none (no result: esBAF inh)
